Results on five molecules are retold here after PubChem BioAssay.

Assay [1] in a line: binders of probe aFSTL3 on microarray, primary screen, stem cell growth factor project, biochemical, small-molecule microarray, fluorescence 635/667 (AID 1064).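 Note: measures binding of the biotinylated anti-FSTL3 antibody to printed compounds.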 The settings on record: higher = more signal.
Assay [2] in a line: binders from COS7 lysate, DM2A8 probe, primary screen, torsin A project, cell lysate, small-molecule microarray, fluorescence 635/667 (AID 1065). The following applies: higher = more signal, COS7 lysate expressing mutant human TOR1A.
Assay [3] in a line: binders of probe aFGF2 on microarray, primary screen, stem cell growth factor project, biochemical, small-molecule microarray, fluorescence 635/667 (AID 1067).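 Note: measures binding of biotinylated aFGF2 protein to printed compounds on slides; z-score merges feature fluorescence and signal-to-noise across triplicate slides.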 The settings on record: higher = more signal.
Assay [4] can be described thus: binders of probe aFGF10 on microarray, primary screen, stem cell growth factor project, biochemical, small-molecule microarray, fluorescence 635/667 (AID 1071).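 Note: score merges 667 nm spot intensity and signal to noise from triplicate slides.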 The settings on record: higher = more signal.
In assay [5] the target is Neurogenic locus notch homolog protein 2 (Homo sapiens) (UniProt Q04721). The experiment in a line: Notch2 binders on small-molecule microarrays, primary screen, biochemical, small-molecule microarray, 635 nm fluorescence, stem cell growth factors (AID 1073). The following applies: Notch2 binding, higher = more signal.
Sequence of Neurogenic locus notch homolog protein 2 (Homo sapiens) (Q04721 whole entry, looked up, canonical isoform): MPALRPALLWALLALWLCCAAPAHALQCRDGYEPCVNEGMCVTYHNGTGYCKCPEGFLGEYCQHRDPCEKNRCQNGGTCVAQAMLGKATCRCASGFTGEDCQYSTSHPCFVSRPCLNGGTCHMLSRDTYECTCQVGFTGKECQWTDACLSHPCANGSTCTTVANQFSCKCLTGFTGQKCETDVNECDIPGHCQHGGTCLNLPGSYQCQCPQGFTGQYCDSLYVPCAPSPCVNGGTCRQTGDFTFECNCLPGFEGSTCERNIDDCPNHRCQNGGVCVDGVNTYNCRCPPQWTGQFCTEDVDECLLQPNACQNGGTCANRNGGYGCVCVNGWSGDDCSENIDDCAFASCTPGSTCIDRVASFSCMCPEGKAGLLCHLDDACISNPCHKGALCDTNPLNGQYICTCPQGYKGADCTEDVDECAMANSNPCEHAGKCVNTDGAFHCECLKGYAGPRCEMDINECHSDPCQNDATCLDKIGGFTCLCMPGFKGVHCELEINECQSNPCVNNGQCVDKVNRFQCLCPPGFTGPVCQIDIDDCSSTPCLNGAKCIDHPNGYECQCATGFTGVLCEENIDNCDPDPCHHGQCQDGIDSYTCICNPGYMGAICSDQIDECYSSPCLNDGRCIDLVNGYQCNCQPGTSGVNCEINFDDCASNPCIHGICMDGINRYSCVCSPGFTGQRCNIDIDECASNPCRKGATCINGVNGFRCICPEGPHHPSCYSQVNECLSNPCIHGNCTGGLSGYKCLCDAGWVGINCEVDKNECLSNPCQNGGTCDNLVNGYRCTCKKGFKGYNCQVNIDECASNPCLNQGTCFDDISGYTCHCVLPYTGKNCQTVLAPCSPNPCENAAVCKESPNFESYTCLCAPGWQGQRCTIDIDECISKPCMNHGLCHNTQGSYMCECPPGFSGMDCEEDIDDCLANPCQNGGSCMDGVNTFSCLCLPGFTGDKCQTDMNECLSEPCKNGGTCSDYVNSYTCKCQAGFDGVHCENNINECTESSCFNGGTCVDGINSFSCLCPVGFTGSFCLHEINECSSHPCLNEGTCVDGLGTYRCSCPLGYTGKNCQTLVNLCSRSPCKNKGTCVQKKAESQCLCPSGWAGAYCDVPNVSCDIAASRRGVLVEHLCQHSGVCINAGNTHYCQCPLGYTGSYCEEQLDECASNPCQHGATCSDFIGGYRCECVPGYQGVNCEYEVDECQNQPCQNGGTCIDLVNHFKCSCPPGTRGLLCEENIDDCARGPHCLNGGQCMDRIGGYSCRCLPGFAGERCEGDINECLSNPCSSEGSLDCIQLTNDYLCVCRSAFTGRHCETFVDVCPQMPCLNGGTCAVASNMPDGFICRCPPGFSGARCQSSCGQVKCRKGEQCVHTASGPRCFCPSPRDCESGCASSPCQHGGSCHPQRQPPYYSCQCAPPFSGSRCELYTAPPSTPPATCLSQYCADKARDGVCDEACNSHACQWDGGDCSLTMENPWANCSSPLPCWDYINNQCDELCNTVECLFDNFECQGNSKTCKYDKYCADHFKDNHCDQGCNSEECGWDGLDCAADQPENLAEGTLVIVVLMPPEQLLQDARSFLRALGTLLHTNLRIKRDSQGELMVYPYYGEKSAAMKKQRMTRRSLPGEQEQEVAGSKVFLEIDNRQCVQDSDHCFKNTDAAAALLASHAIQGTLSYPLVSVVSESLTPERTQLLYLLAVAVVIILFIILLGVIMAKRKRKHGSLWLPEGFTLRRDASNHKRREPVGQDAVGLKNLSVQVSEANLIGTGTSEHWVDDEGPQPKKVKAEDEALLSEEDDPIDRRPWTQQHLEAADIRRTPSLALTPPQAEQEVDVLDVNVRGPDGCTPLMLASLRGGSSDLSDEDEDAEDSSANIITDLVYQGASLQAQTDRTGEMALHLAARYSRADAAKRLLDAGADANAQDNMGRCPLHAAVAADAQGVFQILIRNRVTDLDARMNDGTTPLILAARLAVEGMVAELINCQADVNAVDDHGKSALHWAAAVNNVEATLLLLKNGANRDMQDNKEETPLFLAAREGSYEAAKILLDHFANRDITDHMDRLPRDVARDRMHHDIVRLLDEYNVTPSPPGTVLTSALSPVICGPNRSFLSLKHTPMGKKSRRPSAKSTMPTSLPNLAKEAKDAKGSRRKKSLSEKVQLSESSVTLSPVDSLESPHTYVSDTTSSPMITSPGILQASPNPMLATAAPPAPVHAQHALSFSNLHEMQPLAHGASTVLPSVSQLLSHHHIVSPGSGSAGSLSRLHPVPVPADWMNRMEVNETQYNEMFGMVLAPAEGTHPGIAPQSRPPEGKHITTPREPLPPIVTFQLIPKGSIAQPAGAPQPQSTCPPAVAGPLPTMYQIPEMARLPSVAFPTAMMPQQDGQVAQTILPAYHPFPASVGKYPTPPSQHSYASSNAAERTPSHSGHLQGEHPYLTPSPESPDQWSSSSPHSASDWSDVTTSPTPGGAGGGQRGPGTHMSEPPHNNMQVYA
The target of assay [6] is Pro-neuregulin-1, membrane-bound isoform (Homo sapiens) (UniProt Q02297). Nature of the assay: NRG1 binders on small-molecule microarrays, primary screen, psychiatric disease protein project, biochemical, small-molecule microarray, fluorescence 635/667 (AID 1075).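 Note: score combines 667 nm spot fluorescence with signal to noise.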 The following applies: NRG1 binding, 635 nm fluorescence, higher = more signal.
Sequence of Pro-neuregulin-1, membrane-bound isoform (Homo sapiens) (Q02297 whole entry, looked up, the tested form may be a part, canonical isoform): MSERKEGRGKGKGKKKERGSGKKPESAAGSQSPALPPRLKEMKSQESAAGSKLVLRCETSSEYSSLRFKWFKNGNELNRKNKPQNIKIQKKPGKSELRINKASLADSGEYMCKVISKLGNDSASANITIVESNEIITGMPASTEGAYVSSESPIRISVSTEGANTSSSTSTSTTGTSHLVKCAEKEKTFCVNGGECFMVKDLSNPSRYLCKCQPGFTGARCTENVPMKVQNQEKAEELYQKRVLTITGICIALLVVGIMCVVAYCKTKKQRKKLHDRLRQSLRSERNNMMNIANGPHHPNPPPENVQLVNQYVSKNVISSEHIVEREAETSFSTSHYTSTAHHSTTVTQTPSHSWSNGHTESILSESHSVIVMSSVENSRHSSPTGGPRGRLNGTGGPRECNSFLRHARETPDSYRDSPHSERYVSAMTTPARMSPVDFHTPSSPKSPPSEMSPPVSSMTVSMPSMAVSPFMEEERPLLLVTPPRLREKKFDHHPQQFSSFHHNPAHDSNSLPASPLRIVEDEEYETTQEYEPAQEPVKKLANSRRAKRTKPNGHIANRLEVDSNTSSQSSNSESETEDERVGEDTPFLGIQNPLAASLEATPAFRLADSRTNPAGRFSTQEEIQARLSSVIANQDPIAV
The test system of assay [7] is Neuregulin-1 EGF-like domain. The experiment in a line: binders of neuregulin-1 EGF-like domain, primary screen, biochemical, small-molecule microarray, 635 nm fluorescence (AID 1081).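 Note: binding of the protein to compounds printed on small-molecule microarray slides.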 The following applies: small-molecule microarray binding, higher = more signal.
The nature of assay [8]: FRG1 promoter luciferase signal modulators, primary screen, FRG1 inhibition for FSHD, cell-based, C2C12 myotubes, firefly/Renilla luciferase, luminescence (AID 1084). The following applies: higher = more signal, called active from +8 up or from −8 down.
Assay [9] in a line: binders of probe aFST on microarray, primary screen, stem cell growth factor project, biochemical, small-molecule microarray, fluorescence 635/667 (AID 1086).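 Note: score merges 667 nm fluorescence with signal-to-noise of each printed compound spot.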 The settings on record: higher = more signal.
Assay [10] in a line: binders of probe aHhip on microarray, primary screen, stem cell growth factor project, biochemical, small-molecule microarray, fluorescence 635/667 (AID 1087).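 Note: score merges spot fluorescence at 667nm with spot signal to noise ratio.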 The settings on record: higher = more signal.
Assay [11] has as its system PRMT1 (protein arginine N-methyltransferase 1). The experiment in a line: PRMT1 binders on small-molecule microarrays, primary screen, biochemical, small-molecule microarray, 635 nm fluorescence (AID 1088).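 Note: binding of Prmt1 protein to compounds spotted on small-molecule microarray slides.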 The settings on record: small-molecule microarray binding, higher = more signal.
Assay [12] is described as follows: yeast growth modulation, basal conditions, primary screen, YJM789 clinical isolate, OD600, 24 h (AID 1089).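 Note: growth of clinical yeast isolate S. cerevisiae YJM 789 seeded 1000 cells per well; test concentration not given here.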 The settings on record: S. cerevisiae YJM789 growth, higher = more signal, called active from +8 up or from −8 down.
A short description of assay [13]: fission yeast growth modulation, primary screen, strain 972, OD600, 24 h, no modulator (AID 1090).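 Note: basal condition with compound alone and no growth modifier present; test concentration not given here.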 The following applies: S. pombe 972 growth, higher = more signal, called active from +8 up or from −8 down.
Assay [14] is described as follows: S. cerevisiae growth modulation with rapamycin, primary screen, strain BY4716, OD600, 96 h (AID 1091). Note: test concentration not given here. The following applies: higher = more signal, called active from +8 up or from −8 down.
Assay [15] has as its target Torsin-1A-interacting protein 2 (Homo sapiens) (UniProt Q8NFQ8). The experiment in a line: LULL1 binders on small-molecule microarray, primary screen, cell lysate, human LULL1 lysate, 635/667 nm fluorescence (AID 1092).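 Note: probe is lysate of COS7 cells overexpressing human LULL1; score merges per-feature 667 nm fluorescence with signal-to-noise.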 The following applies: hLULL1 lysate binding, 635 nm fluorescence, higher = more signal.
Assay [16] in a line: E. coli growth modulation, two-sided OD650, primary screen, E. coli filamentation project, strain DRC41, 24 h (AID 1093).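 Note: MC1000 strain lacking acrAB efflux and sulA so SOS filamentation is blocked; test concentration not given here.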 The settings on record: OD650, 24 h, higher = more signal, called active from +8 up or from −8 down.
Assay [17] is described as follows: small-molecule microarray binders of probe aLefty2, primary screen, biochemical, biotinylated probe, 635/667 nm fluorescence (AID 1094).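 Note: score merges spot fluorescence near 667 nm with spot signal-to-noise ratio.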 The settings on record: higher = more signal.
Assay [18] relates to Noggin (protein binding on small-molecule microarray). The experiment in a line: Noggin binders on small-molecule microarray, primary screen, biochemical, 635/667 nm fluorescence (AID 1095).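 Note: score merges 667 nm feature fluorescence with signal to noise over triplicate slides.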 The following applies: 635 nm fluorescence, higher = more signal.
The target of assay [19] is Neurogenic locus notch homolog protein 3 (Homo sapiens) (UniProt Q9UM47). The experiment in a line: NOTCH3 binders on small-molecule microarray, primary screen, biochemical, 635/667 nm fluorescence (AID 1096). The following applies: NOTCH3 binding, 635 nm fluorescence, higher = more signal.
The nature of assay [20]: small-molecule microarray binders of probe aEGFR, primary screen, biochemical, biotinylated probe, 635/667 nm fluorescence (AID 1097).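 Note: probe is a biotinylated anti-EGFR antibody binding compounds printed on slides; score combines fluorescence near 667 nm and signal to noise of each spot.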 The settings on record: higher = more signal.

The source made the active and inactive calls.

Sequence of Torsin-1A-interacting protein 2 (Homo sapiens) (Q8NFQ8 whole entry, looked up): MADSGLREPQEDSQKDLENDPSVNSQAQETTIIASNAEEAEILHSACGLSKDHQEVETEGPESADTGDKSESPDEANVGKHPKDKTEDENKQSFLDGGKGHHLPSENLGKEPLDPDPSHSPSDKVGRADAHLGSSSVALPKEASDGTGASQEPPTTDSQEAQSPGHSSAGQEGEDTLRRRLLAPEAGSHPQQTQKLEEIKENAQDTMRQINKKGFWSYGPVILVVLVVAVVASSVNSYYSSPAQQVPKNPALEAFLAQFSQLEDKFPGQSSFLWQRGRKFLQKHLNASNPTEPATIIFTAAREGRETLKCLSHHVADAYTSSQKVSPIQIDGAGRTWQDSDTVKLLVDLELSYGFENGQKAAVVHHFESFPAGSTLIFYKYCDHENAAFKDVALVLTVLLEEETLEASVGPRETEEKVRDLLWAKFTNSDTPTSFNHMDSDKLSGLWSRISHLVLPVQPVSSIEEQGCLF

Turning to `COc1ccc([Si](C)(C)[C@H]2[C@H](CC(=O)N3Cc4ccccc4C[C@H]3CO)O[C@@]3(C(=O)N(c4ccccc4)c4ccccc43)[C@@H]2C)cc1`, the composite z-score in assay [1] turned out to be 0.0545; in [2], 1.37; in [3], 0.0568; in assay [4], 0.748; in [5], 0.584; in [6] it was 1.16. Also, the composite z-score was 1.16 in assay [7]; 0.381 in [9]; 0.21 in [10]; 1.53 in [11]; 1.47 in assay [15]; -0.0088 in assay [17]. In addition, the composite z-score in assay [18] came out at 1.85; in [19], 1.09; in assay [20] it was 0.0059. Also, the z-score in assay [8] was -2.31 (inactive); in assay [12], -2.39 (inactive); in assay [13], -1.61 (inactive); in assay [14] it was -0.776 (inactive); in [16], 1.65 (inactive).

For `COC(=O)C1=CC(CCCO)=CC(c2cccs2)N(Cc2cc3c(cc2Br)OCO3)C=C1C(=O)OC` (stereo not given), the composite z-score in [1] worked out at 0.0066; in assay [2], 0.951; in assay [3] it was 0.0931; in assay [4], 1.02; in [5], 1.27; in assay [6], 1.66. Moreover, the composite z-score was 1.33 in assay [7]; 0.182 in [9]; 0.0972 in assay [10]; 1.56 in assay [11]; 3.17 in assay [15]; 0.109 in assay [17]. The composite z-score in [18] came to 0.404; in assay [19], 1.12; in assay [20], 0.236. Further, the z-score is -2.18 (inactive) in assay [8]; 0.74 (inactive) in assay [12]; -0.997 (inactive) in assay [13]; 0.132 (inactive) in [14]; 0.923 (inactive) in assay [16].

Regarding `CN1C(=O)C2C=CC(C(O)c3ccc(-c4ccccc4)s3)N(NC(=O)OC(C)(C)C)C2C1=O` (stereo not given), the composite z-score is 0.905 in assay [1]; 0.286 in assay [2]; -0.229 in [3]; 0.419 in assay [4]; 1.58 in assay [5]; 1.88 in assay [6]. For the same molecule, the composite z-score in assay [7] is 1.21; in assay [9], 0.913; in assay [10] it was -0.0618; in assay [11] it was 0.938; in assay [15], 2.92; in assay [17], 0.367. Also, the composite z-score in assay [18] was -0.0619; in assay [19], 0.687; in assay [20], -0.033. The z-score is 0.392 (inactive) in [8]; -0.673 (inactive) in assay [12]; 1.47 (inactive) in [13]; 0.0406 (inactive) in assay [14]; -0.328 (inactive) in assay [16].

Turning to `COCCn1c(C(=O)N(C)C)cc2c1C[C@H]1CN(C(=O)c3ccccc3)[C@@](Cc3ccc(OC)cc3)(C(=O)OC)[C@@H]21`, the composite z-score in [1] was 0.609; in assay [2], -0.478; in [3] it was -0.19; in assay [4], 0.34; in [5] it was 1.64; in assay [6], 1.54. For the same molecule, the composite z-score in assay [7] was 1.27; in assay [9], 1.32; in assay [10] it was 0.0053; in assay [11], -0.325; in assay [15], 3.31; in [17], 0.43. The composite z-score in [18] was -0.465; in [19], 1.1; in assay [20], 0.0634. The z-score is 1.54 (inactive) in [8]; 1.15 (inactive) in assay [12]; 1.82 (inactive) in assay [13]; 2.03 (inactive) in assay [14]; -0.332 (inactive) in [16].

In the case of `CCOC(=O)C[C@H]1[C@H](OC(=O)c2cc3ccccc3oc2=O)[C@@H](NC(=O)CC(C)C)c2cc(OCCCO)ccc2N1C(=O)Cc1ccc(OC)cc1`, the composite z-score is -0.699 in assay [1]; -0.115 in [2]; -0.114 in assay [3]; 0.499 in assay [4]; 0.508 in assay [5]; 0.324 in assay [6]. Moreover, the composite z-score in assay [7] was 0.49; in assay [9], 0.479; in assay [10] it was -0.201; in [11] it was 1.14; in [15], 1.3; in assay [17] it was -0.165. Also, the figures for the composite z-score in [18], in assay [19] and in [20] were 0.322, 0.924 and -0.0973, respectively. Moreover, the z-score in [8] was -0.509 (inactive); in assay [12], -0.238 (inactive); in assay [13] it was -0.462 (inactive); in assay [14], 0.052 (inactive); in assay [16], -0.479 (inactive).
